Results on 37 compounds are retold here after PubChem BioAssay AID493027 (The Scripps Research Institute Molecular Screening Center, 2011).

The whole screen tested about 2,000 compounds, of which about 45 (2%) were called active. Only a selection was taken, and actives are over-represented in it overall. A number with no mark means an inactive call.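 The calls were made as follows: active = inhibition above the screen-wide mean inhibition plus 3 SD (cut at about 44% in these data); inactive = the rest.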

The target of the assay is Perilipin-1 (Homo sapiens) + 1-acylglycerol-3-phosphate O-acyltransferase ABHD5 (Homo sapiens) (UniProt O60240+Q8WTS1). In words: ABHD5-PLIN1 interaction inhibitors, pilot screen, cell lysate, split luciferase complementation, luminescence, NIH validation set (AID 493027).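 Also: 0% = DMSO wells with the 100% control not disclosed.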 The conditions noted are these: split G. princeps luciferase complementation, 4 h; at 7.9 µM, hits give high values.
Chain of Perilipin-1 (Homo sapiens) + 1-acylglycerol-3-phosphate O-acyltransferase ABHD5 (Homo sapiens) (O60240 whole entry, looked up): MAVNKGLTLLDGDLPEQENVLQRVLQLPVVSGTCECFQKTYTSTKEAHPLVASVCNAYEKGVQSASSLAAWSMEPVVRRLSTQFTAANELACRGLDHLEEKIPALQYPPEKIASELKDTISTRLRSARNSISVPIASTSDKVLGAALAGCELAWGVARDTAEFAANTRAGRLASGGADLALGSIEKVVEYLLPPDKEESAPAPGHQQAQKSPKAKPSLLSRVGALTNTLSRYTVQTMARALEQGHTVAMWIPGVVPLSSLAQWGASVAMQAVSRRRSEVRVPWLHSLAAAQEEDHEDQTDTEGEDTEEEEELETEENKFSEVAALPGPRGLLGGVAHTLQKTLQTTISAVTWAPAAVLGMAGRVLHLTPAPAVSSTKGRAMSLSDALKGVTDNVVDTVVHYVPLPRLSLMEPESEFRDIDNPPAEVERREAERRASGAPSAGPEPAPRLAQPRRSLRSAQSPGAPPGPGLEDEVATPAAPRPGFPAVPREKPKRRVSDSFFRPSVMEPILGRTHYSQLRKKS
Chain of Perilipin-1 (Homo sapiens) + 1-acylglycerol-3-phosphate O-acyltransferase ABHD5 (Homo sapiens) (Q8WTS1 whole entry, looked up): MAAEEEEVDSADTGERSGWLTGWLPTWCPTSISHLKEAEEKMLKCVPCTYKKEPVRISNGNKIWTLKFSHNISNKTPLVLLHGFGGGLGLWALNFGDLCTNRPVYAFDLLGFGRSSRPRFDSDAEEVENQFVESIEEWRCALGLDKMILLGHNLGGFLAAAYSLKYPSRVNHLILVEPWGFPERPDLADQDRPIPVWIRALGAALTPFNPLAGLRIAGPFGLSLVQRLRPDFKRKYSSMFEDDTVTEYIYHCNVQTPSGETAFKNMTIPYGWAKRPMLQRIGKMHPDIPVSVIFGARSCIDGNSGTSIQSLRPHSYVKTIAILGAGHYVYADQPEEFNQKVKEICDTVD
As to `CCOC(=O)C1CCCN(Cc2nc(Cc3cccc(F)c3)no2)C1` (configuration not stated), the inhibition is -4.38%. The same measure for `CC[n+]1c(C)sc2cc(C)ccc21`: 0.88%; for `O=C(O)c1cc2cc(Cl)cc(Cl)c2oc1=O`: 1.22%. The same measure for `COC(=O)c1cc(-c2ccc(C)o2)nc2ccccc12`: 78% (active). The same measure for `CC(=O)Oc1ccc2occ(/C=N/c3cc(=O)[nH]c(=S)[nH]3)c(=O)c2c1`: -1.72%; for `COc1ccccc1C(CCN(Cc1ccccc1)C(C)=O)c1ccco1` (configuration not stated): 9.44%. As to `Nc1cc(-c2ccncc2)c[nH]c1=O`, the inhibition was 49% (active). The same measure for `c1cc(-c2ccncc2)ccn1`: -6.1%; for `O=C1CCCCCN1Cc1ccccc1`: -0.49%; for `COc1ccc(CCN(C)CC(=O)Nc2cc(C)nc3ccccc23)cc1OC`: 3.27%.

Consider `O=C(CCCCCCCC(=O)c1ccccc1)c1ccccc1`, for which the inhibition is -5.61%.

Consider `C[C@H](NC(=O)Nc1ccccc1F)C(=O)O`, for which the inhibition was -0.07%. `COC(=O)[C@@H](N)CS`: the inhibition was 65.9% (active). With `Cc1cc(O)c2/c(=N\N)c(-c3csc(C)n3)coc2c1`, the inhibition was 5.2%. For `CC(=O)Oc1ccc(C(=O)O)cc1OC(C)=O` the value was 2.2%; for `CCOc1cc2c3c(c1)C(C)=CC(C)(C)N3C(=O)C2=O`, 43.5% (active). For `CCCC(=O)Nc1ccccc1NC(C)=O` the value was -6.46%; for `CCc1cc2c(=O)c(-c3nc(C)cs3)coc2cc1OC(C)C(=O)NCCO` (configuration not stated), -3.43%. The same measure for `CSCCC(NC(C)=O)C(=O)Oc1ccc2c3c(c(=O)oc2c1)CCCC3` (configuration not stated): 4.14%. In the case of `COC(=O)c1cc(C(=O)NCCC(C)C)cc([N+](=O)[O-])c1`, the inhibition was -28.2%. The same measure for `O=C(Nc1cccc(Cl)c1)N1CCN2C(=O)c3ccccc3C12c1ccccc1` (configuration not stated): 6.94%; for `NS(=O)(=O)c1cc2c(cc1Cl)NC(C1C[C@H]3C=C[C@@H]1C3)NS2(=O)=O` (some centres not stated): 0.4%; for `COc1ccc(C2OC[C@H]3O[C@H](O)[C@H](NC(C)=O)[C@@H](O)[C@@H]3O2)cc1` (some centres not stated): -8.14%. Turning to `Cc1ccc(NCCC(=O)c2ccccc2)cc1Cl`, the inhibition was -2.97%. The same measure for `COc1ccc(Cc2noc(CN(C)CC3(N4CCOCC4)CCCCC3)n2)cc1OC`: -1.95%; for `N/C(=N\OC(=O)/C=C/c1ccccc1)c1ccc(Br)cc1`: -13%; for `Cc1cc(C(=O)Nc2ccccc2C(=O)N2CCCCC2)ccc1[N+](=O)[O-]`: -3.48%.

`CSCC[C@H](NC(=O)OC(C)(C)C)C(=O)N1CCC(C(=O)N[C@@H](C)C(=O)O)CC1`: the inhibition is -2.64%. The same measure for `O=C1c2ccccc2C2(c3ccccc3)NCCN12` (configuration not stated): 0.96%. The same measure for `CC(C)=CCCC(C)CN1CCC(N2CCC(C(=O)N3CCCC3)CC2)CC1` (configuration not stated): -9.96%; for `CCc1ccc(/C=C2\Oc3cc(OC(=O)N4CCOCC4)ccc3C2=O)cc1`: 17.4%.

On to `O=C(Nc1cccc(Oc2c(F)c(F)c(F)c(F)c2F)c1)N1C[C@@H]2C[C@@H](C1)c1cccc(=O)n1C2`, for which the inhibition was 9%.

For the compound `Oc1ccccc1OCCOc1ccccc1OCCOc1ccccc1O`, the inhibition is 8.26%. For `CCOC(=O)C1=C(C)NC(C)=C(C(=O)OC)C1c1cccc([N+](=O)[O-])c1` (configuration not stated) the value was 8.95%; for `COc1cccc(OC2OC3COC(C)(C)OC3C(O)C2NC(C)=O)c1` (configuration not stated), -10.2%; for `CC(C)N1C(=O)/C(=C\c2nc3ccccc3c(=O)[nH]2)c2ccccc21`, 70.2% (active).

Turning to `COc1cc(OC)cc(C(=O)N[C@@H](CCSC)c2nc3ccccc3[nH]2)c1`, the inhibition was 2.97%.

For orientation: inhibition means the drop in the measured response relative to a control, in per cent.
